{
  "source": "PubChem BioAssay AID1347076",
  "about": "(National Center for Advancing Translational Sciences (NCATS), 2019)",
  "note": "Hit rate of the full screen: of about 400,000 compounds, about 13,000 (3.2%) were called active. Roughly 18% stayed inconclusive and do not appear here. The sample holds actives, similar compounds and a random draw of the others, so the mix is not that of the screen. Unmarked numbers belong to inactive results. The call rests on the fitted dose curve; in most records, active means well fitted cell-killing curve with a large enough effect; inconclusive means small, poorly fitted or top-dose-only effect, or effect the other way; inactive means flat fitted curve, though single readings scatter. On the % scale 0 is the no-effect control and ±100 the full control effect; potency means the concentration at half of the fitted maximal effect.",
  "data": [
    {"assay": "qHTS assay for MDR1-selective chemotherapeutics: Primary screen using the drug-selected MDR subline cells KB-V1; further: nearly all actives have a fitted effect of over 60% in size", "details": "KB-V1 MDR cells viability, CellTiter-Glo, 72 h; series mostly up to 46.1 µM; activity change, negative = cytotoxicity: at the top concentration", "how_it_was_run": "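KB-V1 cells (P-gp-expressing MDR subline of KB-3-1) in phenol-red-free DMEM with 10% FBS were exposed to library compounds over a concentration series for 72 h at 37 degrees C. Viability read by CellTiter-Glo luminescence; concentration-effect curves fitted after normalization.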", "units": {"activity change, negative = cytotoxicity": "%"}, "values": [
      {"compound": "O=C(CN(c1ccccc1)S(=O)(=O)c1ccc(Cl)cc1)Nc1ccccc1C(=O)N1CCCC1", "Potency": "5.8 µM (active)"},
      {"compound": "COc1ccccc1Cc1c(-c2ccc(Cl)cc2)nc2c3ccccc3ccn12", "activity change, negative = cytotoxicity": -28},
      {"compound": "Cc1cc(O)ccc1-c1cc(C(=O)NCc2cc(C(F)(F)F)cc(C(F)(F)F)c2)[nH]n1", "activity change, negative = cytotoxicity": 7.22},
      {"compound": "CCOC(=O)c1c(NC(=O)c2cc(-c3ccc(Cl)cc3)on2)sc2c1CCCC2", "activity change, negative = cytotoxicity": 6.22},
      {"compound": "COc1cc(-c2c(-c3ccc4c(c3)OCO4)noc2C)ccc1F", "Potency": "5.8 µM (active)"},
      {"compound": "O=C1CC(c2ccccc2)CC2=C1C(c1ccco1)n1nc(C(F)(F)F)nc1N2", "note": "(stereo not given)", "activity change, negative = cytotoxicity": 0},
      {"compound": "CCOc1ccc(S(=O)(=O)N2CCCC(C(=O)N3CCC(C(N)=O)CC3)C2)cc1Cl", "note": "(stereo not given)", "activity change, negative = cytotoxicity": -2.55},
      {"compound": "Cc1cc(C)cc(-n2c(SCC(=O)NCC3CCCO3)nc3c([nH]c4ccccc43)c2=O)c1", "note": "(stereo not given)", "activity change, negative = cytotoxicity": 3.92},
      {"compound": "COC(=O)c1ccccc1S(=O)(=O)Nc1ccc(OC)cc1", "activity change, negative = cytotoxicity": 0},
      {"compound": "CN(C(=O)CSc1nnnn1-c1ccccc1)C1CCCCC1", "activity change, negative = cytotoxicity": -7.24},
      {"compound": "COc1ccc(C2CC(=O)N(Cc3ccccc3C)c3c2c(C)nn3-c2nc(C)cc(C)n2)c(OC)c1", "note": "(stereo not given)", "activity change, negative = cytotoxicity": -1.08},
      {"compound": "CCOc1ccc(C(=O)Nc2ccc3nc4c(c(Nc5ccccc5OC)c3c2)CCCC4)cc1", "activity change, negative = cytotoxicity": 0},
      {"compound": "CN(Cc1cnccn1)C(=O)c1cc(COc2cccc(C(F)(F)F)c2)on1", "activity change, negative = cytotoxicity": -13.2},
      {"compound": "Cc1ccc(S(=O)(=O)N2C[C@H]3n4c(=O)ccc(=O)n4C[C@H](OC(=O)NC4CCCC4)[C@@]3(O)C2)cc1", "activity change, negative = cytotoxicity": 6.2},
      {"compound": "COc1cccc(NC(=O)C2(C)CCN2Cc2ccccc2Cl)c1", "note": "(stereo not given)", "activity change, negative = cytotoxicity": -11.7},
      {"compound": "CC(OC(=O)c1ccc(NC(=O)CC#N)cc1)C(=O)Nc1ccc(S(=O)(=O)N2CCCC2)cc1", "note": "(stereo not given)", "activity change, negative = cytotoxicity": -7.06},
      {"compound": "Cc1ccc(-c2ccc(C3=CC(=O)CC(C)(C)C3=O)cc2)cc1", "activity change, negative = cytotoxicity": -4.78},
      {"compound": "Cc1cc(C)cc(OCC(=O)NC(C)c2ccccc2)c1", "note": "(stereo not given)", "activity change, negative = cytotoxicity": -3.72},
      {"compound": "CC(C)CNC(=O)C1(C)CCCN1C(=O)CSc1ccccc1", "note": "(stereo not given)", "activity change, negative = cytotoxicity": 2.38},
      {"compound": "Cc1ccccc1NC(=O)Cc1nc(COC(=O)C(C)(C)Oc2ccc(Cl)cc2)cs1", "activity change, negative = cytotoxicity": 9.47},
      {"compound": "COc1cc(/C=N/NC(=O)Nc2ccccc2)ccc1OCCOc1ccccc1C", "Potency": "2.31 µM (active)"},
      {"compound": "Clc1ccccc1SCc1nc2ccccc2[nH]1", "Potency": "20.6 µM (active)"},
      {"compound": "C[C@@H]1Cn2cnc(C(=O)Nc3ccc(CNC(=O)OC(C)(C)C)cc3)c2C(=O)N1", "activity change, negative = cytotoxicity": -13.1},
      {"compound": "CCN(C(=O)CSc1nnc(-c2ccncc2)o1)c1ccccc1", "activity change, negative = cytotoxicity": 2.6},
      {"compound": "O=C1[C@H]2[C@@H](c3ccc(C(F)(F)F)cc3)N[C@]3(CCCN(Cc4ccc(Br)cc4)C3=O)[C@H]2C(=O)N1Cc1ccccc1", "activity change, negative = cytotoxicity": -1.88},
      {"compound": "CC(C)Oc1ccc(CCC(=O)NNC(=S)NCc2ccccc2)cc1", "activity change, negative = cytotoxicity": 0},
      {"compound": "CC(C)C[C@H]1CNC(=O)C(=O)N1C[C@H]1CCCN1C[C@H](Cc1ccc(O)cc1)N1C[C@H](CC(C)C)N(CC2CCCCCC2)C(=O)C1=O", "activity change, negative = cytotoxicity": 2.62},
      {"compound": "COc1ccc(S(=O)(=O)N2CCOCC2)cc1NC(=O)CC1CC2CCC1C2", "note": "(stereo not given)", "activity change, negative = cytotoxicity": -15.9},
      {"compound": "COc1ccccc1NC(=O)COC(=O)COc1ccccc1F", "activity change, negative = cytotoxicity": 14.3},
      {"compound": "COc1ccc(C(=O)NC2CC(C)(C)Cc3c2cnn3-c2ccccc2C)o1", "note": "(stereo not given)", "Potency": "18.4 µM (active)"},
      {"compound": "COc1cccc(CNc2nc(NCc3cccs3)nc3ccsc23)c1", "activity change, negative = cytotoxicity": -10.1},
      {"compound": "CC1(C)Cc2cccc(OCC(=O)NCc3ccccc3)c2O1", "activity change, negative = cytotoxicity": -22.5},
      {"compound": "CCN(c1ccccc1)S(=O)(=O)c1ccc(C(=O)Nc2ccccc2OC)cc1", "activity change, negative = cytotoxicity": -9.91},
      {"compound": "Cc1nn(CC(=O)N/N=C/c2ccc(F)cc2)c(C)c1[N+](=O)[O-]", "activity change, negative = cytotoxicity": 18.1},
      {"compound": "COc1ccccc1NC(=O)C1=C(C)Nc2nc3ccccc3n2C1c1cccs1", "note": "(stereo not given)", "Potency": "5.8 µM (active)"},
      {"compound": "COc1ccc(Br)cc1C1CC(=O)Nc2c1c(C)nn2-c1nc(C)cc(C)n1", "note": "(stereo not given)", "activity change, negative = cytotoxicity": 3.24},
      {"compound": "O=C(Cn1nc(C(F)(F)F)c2c1CCCC2)Nc1ccc(Cl)cc1", "activity change, negative = cytotoxicity": 9.58},
      {"compound": "CCCCCCNC(=O)O[C@H]1CN(C(=O)OC(C)C)N(C(=O)OC(C)C)[C@@H]2CN(S(=O)(=O)c3ccc(C)cc3)C[C@]12O", "activity change, negative = cytotoxicity": -29.2},
      {"compound": "CCN(Cc1cc2cc(C)ccc2[nH]c1=O)S(=O)(=O)c1ccccc1", "Potency": "3.66 µM (active)"},
      {"compound": "CCc1cc2c(N3CCN(c4nnc(CC)s4)CC3)ncnc2s1", "Potency": "3.66 µM (active)"},
      {"compound": "Oc1ccc(Br)cc1C1C=C(c2ccc3c(c2)OCO3)NC(c2ccc(Cl)cc2)N1", "note": "(stereo not given)", "activity change, negative = cytotoxicity": 11.4},
      {"compound": "O=S(=O)(Nc1ccc2nc(-c3cccc(Cl)c3)oc2c1)c1ccccc1", "activity change, negative = cytotoxicity": 2.99},
      {"compound": "COc1cc(CCN=Cc2ccccc2O)c([N+](=O)[O-])cc1OC", "activity change, negative = cytotoxicity": -0.961},
      {"compound": "COc1cc(CNC(=O)c2cc3n(n2)CCCN(Cc2cccc(F)c2)C3=O)cc(OC)c1OC", "activity change, negative = cytotoxicity": 1.03},
      {"compound": "O=C(Cc1cccs1)N1CCCC(c2nc(-c3ccc(S(=O)(=O)N4CCCC4)cc3)no2)C1", "note": "(stereo not given)", "Potency": "20.6 µM (active)"},
      {"compound": "S=c1[nH]c(-c2cccs2)cn1-c1ccccc1", "activity change, negative = cytotoxicity": -1.38},
      {"compound": "Cc1ccc(NC(=O)c2ccco2)cc1", "activity change, negative = cytotoxicity": -11.2},
      {"compound": "CCC(C)N(c1ccc(/C=C/c2ccnc3ccccc23)cc1)C(C)CC", "note": "(stereo not given)", "activity change, negative = cytotoxicity": -1.86},
      {"compound": "Cc1ccc(N(Cc2ccc(C(=O)Nc3ccccc3C(=O)NCc3ccco3)cc2)S(C)(=O)=O)cc1C", "Potency": "2.06 µM (active)"},
      {"compound": "CN(CC(=O)O)S(=O)(=O)c1ccc2oc3ccccc3c2c1", "activity change, negative = cytotoxicity": 10.8},
      {"compound": "CN(Cc1ccccc1)C(=O)[C@@H]1CCCN1C(=O)[C@@H]1CCCN1C(=O)c1c(F)cccc1F", "activity change, negative = cytotoxicity": 12.5},
      {"compound": "CS(=O)(=O)Nc1ccc(C2=NN(S(C)(=O)=O)C(c3cccs3)C2)cc1", "note": "(stereo not given)", "activity change, negative = cytotoxicity": -6.25},
      {"compound": "CCOC(=O)N1CCC(NC(=O)c2ccc3nc(N4CCOCC4)sc3c2)CC1", "Potency": "3.66 µM (active)"},
      {"compound": "CC1CCCCN1Cc1c(O)ccc2c(=O)c(-c3cccc(Cl)c3)c(C(F)(F)F)oc12", "note": "(stereo not given)", "activity change, negative = cytotoxicity": 10.4},
      {"compound": "CCOC(=O)c1ccc(NC(=O)Cn2cnc3cc(C)c(C)cc32)cc1", "activity change, negative = cytotoxicity": 10.5},
      {"compound": "CCc1nc2ccc(C(=O)Nc3ccc(OC)c(OC)c3)cn2c1N(C)C(=O)c1cccc(OC)c1", "activity change, negative = cytotoxicity": 3.04},
      {"compound": "CCC(C)NCCOCCOc1ccc(Br)cc1C", "note": "(stereo not given)", "Potency": "20.6 µM (active)"},
      {"compound": "Cc1ccc(C=O)c([B-](F)(F)F)c1", "activity change, negative = cytotoxicity": -1.5},
      {"compound": "Cc1ccc2nc(/C(C#N)=C/c3ccc(-c4ccc(C(=O)OC(C)C)cc4)o3)[nH]c2c1", "activity change, negative = cytotoxicity": 0.0041},
      {"compound": "COc1ccc([C@H]2N[C@]3(CCCN(CC4CCCCC4)C3=O)[C@H]3C(=O)N(C)C(=O)[C@@H]23)cc1", "activity change, negative = cytotoxicity": -23},
      {"compound": "COc1ccc(C(=O)NC(=S)NNC(=O)CCc2ccccc2)cc1", "Potency": "6.51 µM (active)"},
      {"compound": "Cn1c(CCN2CCCCCC2)nc2cc(NC(=O)Nc3ccccc3)ccc21", "activity change, negative = cytotoxicity": -13},
      {"compound": "CNC(=O)C[C@H]1C(=O)N(Cc2ccccc2)C[C@@H]1CSC", "activity change, negative = cytotoxicity": 1.19},
      {"compound": "COc1cccc2c1C(=O)c1c(O)c3c(c(O)c1C2=O)CC(O)(C(C)=NNC(=O)c1ccc(Cl)c(Cl)c1)CC3OC1CC(N)C(O)C(C)O1", "note": "(stereo not given)", "Potency": "23.1 µM (active)"},
      {"compound": "COc1ccc(C)cc1-n1nnnc1SCc1nc2ccccc2c(=O)[nH]1", "Potency": "5.17 µM (active)"},
      {"compound": "Cc1cc(C)c2cc(CN(Cc3cccs3)Cc3nnnn3CC3CCCO3)c(=O)[nH]c2c1", "note": "(stereo not given)", "Potency": "16.4 µM (active)"},
      {"compound": "Cn1c(=O)n(CCc2ccccc2)c(=O)c2c1nc1n2CCCN1c1ccccc1", "activity change, negative = cytotoxicity": 8.2},
      {"compound": "O=C(Nc1cccc2cccnc12)c1ccc2sc([C@H]3C[C@H](O)[C@@H](CO)O3)nc2c1", "activity change, negative = cytotoxicity": 2.51},
      {"compound": "COc1ccc(C)cc1-n1c(-c2ccc(C)cc2)cc2c1CC(C)(C)CC2=O", "activity change, negative = cytotoxicity": -3.87},
      {"compound": "CCn1c(SCC(=O)NCC2CCCO2)nc2ccccc21", "note": "(stereo not given)", "activity change, negative = cytotoxicity": 19.3},
      {"compound": "Cc1cc(C(=O)Nc2nnc(C3CC3)s2)c(C)s1", "activity change, negative = cytotoxicity": -22.1},
      {"compound": "N#Cc1c(-c2ccccc2)nc(SCc2cccc(C(F)(F)F)c2)[nH]c1=O", "activity change, negative = cytotoxicity": 2.26},
      {"compound": "COc1ccc(CCNC(=O)C(=O)NCC2CCCN2S(=O)(=O)c2cccs2)cc1OC", "note": "(stereo not given)", "activity change, negative = cytotoxicity": -25.2},
      {"compound": "Cc1ccc(S(=O)(=O)N2C[C@]3(O)C[C@@H]4C(=O)N(c5ccccc5)C(=O)[C@@H]4C[C@]3(OC(=O)NC3CC3)C2)cc1", "activity change, negative = cytotoxicity": 75.5},
      {"compound": "COc1ccc(N(CC(=O)N2CCCCCC2)S(=O)(=O)c2ccccc2)cc1", "activity change, negative = cytotoxicity": -14.8}
    ]}
  ]
}
